The source of these data is PubChem BioAssay AID588343 (Broad Institute, 2011).

Structures are written as SMILES. About 650 (54%) of roughly 1,200 compounds were called active. About 5% were inconclusive and are not listed.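 The calls were made as follows: active = signal-lowering curve whose fitted half-maximal concentration is at or below ten times the top valid dose tested; inconclusive = flat curve with 30 to 70% inhibition, or poor fit; inactive = signal increase, flat within 30%, or potency beyond limit.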 The set was probably picked from earlier hits. The list is a sample of the results. Results with a measured potency or affinity are listed apart.

The assay is described as follows: inhibitors of LMP1-driven NF-kB reporter, dose response, cell-based, HEK293, luciferase, cherry-pick (AID 588343). The following applies: HEK293 LMP1 TES2 NF-kB luciferase reporter, 16 h; series mostly up to 35 µM. A general note: A reporter such as luciferase makes a cellular process visible.
For `O=[N+]([O-])c1ccc(/C=N/Nc2cc(Cl)nc(-c3ccccc3)n2)cc1`, the call was inactive.

Consider `COC(=O)C1=C(C)N(c2cc(C)cc(C)c2)/C(=C/c2ccc(O)cc2)C1=O`, for which the call was inactive.

As to `COC(=O)c1ccc(/C=C(/NC(=O)c2ccccc2)C(=O)N2CCOCC2)cc1`, the outcome was inactive.

Consider `CC[C@H]1OC(=O)[C@H](C)[C@@H](O[C@H]2C[C@@](C)(OC)[C@@H](O)[C@H](C)O2)[C@H](C)[C@@H](O[C@@H]2O[C@H](C)C[C@H](N(C)C)[C@H]2O)[C@](C)(O)C[C@@H](C)C(=NOCOCCOC)[C@H](C)[C@@H](O)[C@]1(C)O`, for which the result was inactive.

Consider `Cc1nnc(NC(=O)CSc2nnc(Cc3cccn3C)n2CCc2ccccc2)s1`, for which the compound was classed as inactive.

On to `Cc1ccnc(SCCn2c(N3CCN(c4ccccc4)CC3)nc3c2c(=O)[nH]c(=O)n3C)n1`, for which the result was inactive.

For the compound `CSc1nc(N)nc(SCC(=O)C23CC4CC(CC(C4)C2)C3)c1C#N`, the call was inactive.

With `O=C(O)/C=C/c1ccc(Cn2ccnc2)cc1`, the result was inactive.

For the compound `Oc1[nH]c2ccccc2c1N=Nc1c(F)c(F)c(Cl)c(F)c1F`, the compound was classed as inactive.

As for `CC(C(=O)N=Nc1c(O)[nH]c2ccccc12)n1cnc2ccccc2c1=O` (stereo not drawn), the compound was called inactive.

In the case of `O=C(CCc1ccccc1Cl)N1CCN(S(=O)(=O)c2ccccc2)CC1`, the call was inactive.

As for `COc1ccc(-c2cnc(NCc3cc4c(cc3[N+](=O)[O-])OCO4)n2C)cc1`, the compound was classed as inactive.

In the case of `COC(=O)C(NS(=O)(=O)c1ccc(N2CCCC2=O)cc1)c1ccccc1` (stereo not drawn), the result was inactive.

For the compound `CC(C)c1nnc(NC(=O)c2ccc(N3C(=O)CCC3=O)cc2)s1`, the outcome was inactive.

In the case of `Cn1nc(-c2ccc(N3CCOCC3)c(NS(=O)(=O)c3ccccc3)c2)c2ccccc2c1=O`, the compound was classed as inactive.

In the case of `COc1ccc(OC)c2c1sc(=NC(=O)c1ccco1)n2C`, the result was inactive.

In the case of `CCCCCC(=O)N1C[C@@H](O)[C@H](n2cc(C3CC3)nn2)C[C@@H]1c1ccc(C)cc1`, the compound was called inactive.

`CCCc1cc(=O)[nH]c(SCC(=O)NC2CCCCC2)n1`: the result was inactive.

With `CN1C(=O)C(CC(=O)NC2CCCCC2)SC1=Nc1ccccc1` (stereo not drawn), the result was inactive.

In the case of `COc1ccc(C(=O)CSc2nnc(Cc3ccccc3)o2)cc1`, the result was inactive.

For the compound `COc1ccc(S(=O)(=O)NC(CC(=O)NCc2ccco2)C(C)C)cc1` (stereo not drawn), the compound was classed as inactive.

Take `CCOCCCn1cnc2c3cc(F)ccc3n(C)c2c1=O`: the compound was called inactive.

As for `CCOC(=O)N1CCC(n2c(=S)[nH]c3ccccc3c2=O)CC1`, the call was inactive.

In the case of `COc1cc(Cl)cc(C(c2c(C(=O)O)[nH]c3ccccc23)c2c(C(=O)O)[nH]c3ccccc23)c1O`, the compound was called inactive.

Regarding `COc1ccc(CCNC(=O)CSc2ccsc2[N+](=O)[O-])cc1OC`, the result was inactive.

As for `COc1ccc(CCNC(=O)CSC(=O)c2ccccc2)cc1OC`, the outcome was inactive.

For `O=C(c1noc2c1CCCC2)N1CCCCC1`, the compound was classed as inactive.

With `COc1cc(/C=C(\C#N)c2ccccn2)ccc1OCc1ccccc1Cl`, the outcome was inactive.

For the compound `COCCN1Cc2cccc(C(=O)N3CCN(c4cc(C)ccc4C)CC3)c2C1=O`, the compound was classed as inactive.

For the compound `CCOC(=O)c1ccc(NC(=O)CSc2nc(N3CCOCC3)nc(N3CCOCC3)n2)cc1`, the compound was classed as inactive.

`Cn1cc(S(=O)(=O)N2CCN(C(=O)c3ccco3)CC2)c(=O)n(C)c1=O`: the call was inactive.

With `CCN(CC(=O)Nc1ccc(NC(C)=O)cc1)C(=O)c1cccnc1Sc1ccc(C)c(C)c1`, the outcome was inactive.

As for `O=C(c1cccs1)N1CC=C(c2ccccc2)CC1`, the compound was classed as inactive.

`O=C(c1ccco1)N1CCN(S(=O)(=O)/C=C/c2ccccc2)CC1`: the call was inactive.

With `CCOC(=O)c1ccc(NC(=S)N2CCSC2c2ccc(OC)cc2)cc1` (stereo not drawn), the call was inactive.

As to `COC(=O)C1=C(C)NC(C)=C(C(=O)OCC(C)C)C1c1ccccc1[N+](=O)[O-]` (stereo not drawn), the result was inactive.

For the compound `O=C(O)C1CC(=O)N(c2ccc(Br)cc2)C1` (stereo not drawn), the compound was called inactive.

Take `CCCC(C)NC(C)C(=O)NC1CCCC1` (stereo not drawn): the compound was classed as inactive.

On to `CCCCCCNC(=O)O[C@]12C[C@@H](C(=O)OC)[C@@H](C(=O)OC)C[C@@]1(O)CN(S(=O)(=O)c1ccc(C)cc1)C2`, for which the call was inactive.

`Cc1nc(N)nc(SCc2ccc([N+](=O)[O-])cc2)c1N`: the compound was called inactive.

For `Brc1cccc(-c2cnco2)c1`, the compound was classed as inactive.

Consider `CC(C)NCC(O)COc1cccc2ccccc12` (stereo not drawn), for which the compound was classed as inactive.

As for `Cc1ccc(NC(=S)NCc2cccs2)cc1`, the result was inactive.

For the compound `Cc1ccc(CCNC(=O)Cc2ccc(NC3=NC4CS(=O)(=O)CC4S3)cc2)cc1` (stereo not drawn), the call was inactive.

Turning to `CCC(=O)OC1c2ccccc2C(=O)N1Cc1ccccc1` (stereo not drawn), the call was inactive.

As to `CC1=CC(=NOC(=O)/C=C/c2ccccc2)C=C(C)C1=O`, the outcome was inactive.

Regarding `O=C1CC(c2ccccc2)Oc2ccccc21` (stereo not drawn), the call was inactive.

For the compound `COc1ccccc1C1(CC(=O)O)CCOC(C)(C)C1` (stereo not drawn), the result was inactive.

Consider `O=C(Cn1cc(CNC(=O)C2CCCCC2)nn1)Nc1cc(C(F)(F)F)ccc1Cl`, for which the result was inactive.

Consider `COC(=O)c1[nH]c2ccc(C)cc2c1NC(=O)NC1CCCCC1`, for which the compound was called inactive.

Turning to `Cn1cc(CC(=O)NCCCN2CCCC2)c2ccccc21`, the call was inactive.

With `O=C(NCCCN1CCCCC1)c1ccc2c(c1)NC(=O)c1ccccc1S2`, the compound was classed as inactive.

On to `CCCNC(=O)N1CCN(S(=O)(=O)c2ccc(C)c(C)c2)CC1`, for which the outcome was inactive.

As for `COc1ccc(S(=O)(=O)N2CCC(C(=O)NC3CC3)CC2)cc1OC`, the result was inactive.

In the case of `O=C(O)c1ccc(-n2cncn2)c([N+](=O)[O-])c1`, the compound was called inactive.

As for `O=S(=O)(N/N=C/c1ccccc1F)c1ccccc1`, the compound was classed as inactive.

Regarding `CCSc1nc2ccc(OC)cc2cc1C#N`, the call was inactive.

Take `O=[N+]([O-])c1cc(/C=N\O)ccc1Oc1ccc(F)cc1`: the compound was classed as inactive.

In the case of `CCOC(=O)c1sc2nc(C)nc(NCc3ccccc3)c2c1C`, the compound was called inactive.

For the compound `Cn1c(=O)c2ncn(CC(=O)O)c2n(C)c1=O`, the compound was classed as inactive.

Consider `COc1ccc(C(Nc2ccccn2)c2oc(CO)cc(=O)c2O)cc1` (stereo not drawn), for which the compound was called inactive.

As for `Cc1ccc2c(c1)N(CC(=O)N1CCCC1)C(=O)c1cccnc1O2`, the call was inactive.

Take `COc1ccc(S(=O)(=O)N2CCN(CC(=O)Nc3ccc(C)c(F)c3)CC2)cc1`: the outcome was inactive.

Regarding `O=C(NCc1ccccc1Cl)C1CCCN1S(=O)(=O)c1ccc(F)cc1` (stereo not drawn), the compound was classed as inactive.

`O=C1c2ccccc2C(Nc2cccnc2)N1Cc1ccccc1` (stereo not drawn): the result was inactive.

Turning to `CC1S/C(=C(\C#N)C(=O)NCc2ccco2)N(Cc2ccco2)C1=O` (stereo not drawn), the compound was classed as inactive.

In the case of `N=C1S/C(=C\c2ccccc2)C(=O)N1c1ccc(F)cc1`, the outcome was inactive.

For the compound `Cc1ccc(C2=C/C(=C\c3cccnc3)C(=O)O2)cc1`, the compound was classed as inactive.
